The record followed here is PubChem BioAssay AID651679 (Broad Institute, 2012).

The structures appear in SMILES notation. The list shows a part of the results. A number with no mark means an inactive call. The rule behind the calls is not given here.

Chain of Adenosylmethionine-8-amino-7-oxononanoate aminotransferase (Mycobacterium tuberculosis (strain ATCC 25618 / H37Rv)) (P9WQ81 whole entry, looked up): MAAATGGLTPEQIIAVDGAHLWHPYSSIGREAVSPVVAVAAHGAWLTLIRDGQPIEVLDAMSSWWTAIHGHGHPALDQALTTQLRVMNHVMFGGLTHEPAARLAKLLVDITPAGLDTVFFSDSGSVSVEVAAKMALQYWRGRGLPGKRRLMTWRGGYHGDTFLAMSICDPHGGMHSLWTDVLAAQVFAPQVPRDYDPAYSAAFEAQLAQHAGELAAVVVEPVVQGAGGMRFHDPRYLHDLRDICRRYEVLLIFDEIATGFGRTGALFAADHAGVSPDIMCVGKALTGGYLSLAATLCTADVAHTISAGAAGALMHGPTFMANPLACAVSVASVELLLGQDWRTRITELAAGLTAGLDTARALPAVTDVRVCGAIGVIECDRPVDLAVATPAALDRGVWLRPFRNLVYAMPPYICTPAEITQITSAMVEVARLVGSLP

This assay addresses Adenosylmethionine-8-amino-7-oxononanoate aminotransferase (Mycobacterium tuberculosis (strain ATCC 25618 / H37Rv)) (UniProt P9WQ81). The assay can be described thus: inhibition of M. tuberculosis BioA aminotransferase – biochemical, plate reader, cherry-pick samples, set 03, dose response (AID 651679).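 Note: top concentration of the dilution series was 10 µM.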 The note with it: purified BioA enzyme.
On to `CCC(CO)Oc1cc(NC(=O)c2cccc(F)c2)c2ncn(C(C)C)c2c1` (stereo not given), for which the max activity was -8.92%.

As for `COCCNC(=O)C[C@H]1CC[C@@H]2[C@H](COc3ccc(NC(=O)Nc4cccc(F)c4)cc3C(=O)N2C)O1`, the max activity is 9.1%. As for `Cn1c(=O)c2c(nc(OCc3cccnc3)n2Cc2ccccc2)n(C)c1=O`, the figure is -7.11% [at 0.3 µM]. `Cc1nc2nc(SCC(=O)NCc3ccco3)nn2c(C)c1Cc1ccccc1`: the max activity was -11.9% [at 0.16 µM]. As for `O=C(c1ccncc1)N1CC[C@@H]2[C@H]1c1cc(Br)ccc1N[C@@H]2CO`, the max activity was -4.43%. In the case of `O=C(CSc1n[nH]c(-c2cccnc2)n1)Nc1ccnc2ccccc12`, the max activity is -8.45%. As for `CC(=O)O[C@]1(C(C)=O)CC[C@H]2[C@@H]3C=C(C)C4=CC(=O)CC[C@]4(C)[C@H]3CC[C@@]21C`, the figure is -6.47% [at 0.6 µM]; as for `CCCOc1ccc2c3c(c(=O)oc2c1OCCC)CCC3`, 12.3% [at 1.2 µM]. With `CS(=O)(=O)N1[C@H](C(=O)NCc2ccncc2)[C@@H](CO)[C@@H]2Cn3c(ccc(C4=CCCCC4)c3=O)[C@@H]21`, the max activity was 4.42%. In the case of `Cc1c(OC(C)C(=O)NCC2CCC(C(=O)O)CC2)ccc2c1oc(=O)c1ccccc12` (stereo not given) it was -6.87% [at 0.3 µM]; in that of `Cc1c2cnn(CC(=O)NCc3ccccn3)c(=O)c2c(C)n1Cc1ccc(Cl)cc1`, -3.46% [at 10 µM]. For the compound `Cc1ccc(Cc2c(C)nc3nc(SCC(=O)NCCN4CCOCC4)nn3c2C)cc1`, the max activity is -9.07%. In the case of `CC1(C)CC(=O)C=C(c2ccc3ncccc3c2)C1` it was -6.7%. Regarding `O=c1[nH]c(N2CCN(Cc3ccc4c(c3)OCO4)CC2)nc2c1CCCC2`, the max activity was -3.93% [at 5 µM].

Take `COc1cc(-c2n[nH]c(=S)n2Cc2ccccc2)cc(OC)c1OC`: the max activity was -6.94% [at 0.6 µM]. As for `C=CCn1c(SCc2c(C(=O)OC)sc(N)c2C(=O)OC)nnc1-c1ccc(Cl)cc1`, the max activity is -8.75%. In the case of `CC(=O)c1ccc(N2CCN(C(=O)c3ccc4nc[nH]c4c3)CC2)cc1` it was 5.95% [at 10 µM]; in that of `CC(=O)CSc1nnc(CSc2ncccn2)n1C1CCCCC1`, 4.14%; in that of `C=C(C)CSc1nc(N)c2c3c(sc2n1)CCC3`, -5.78%. With `Cc1nc(=O)c(-c2ccccc2)c(C)n1-c1ccc(Br)cc1`, the max activity was -5.48% [at 0.08 µM].
